Assay results from PubChem BioAssay (NCI).
“And” between values parts separate entries of the source, which are not always exact repeats. Equal values may be shown once. This is part of a sample that, as a whole, favours compounds with a hit. Of some 83,000 tested, about 20% had one in any assay.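 Single-dose data. Exposure time 48 hours. Values below 10 considered active.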 The source made the active and inactive calls.

Tests used:
Test in all cases: NCI-60 one-dose screen, 48 h (100 = growth as untreated, 0 = no growth, -100 = all killed)
Settings in all cases: 10 µM unless noted
NCI-H23 lung = test system: NCI-H23 lung
NCI-H226 lung = test system: NCI-H226 lung
NCI-H322M lung = test system: NCI-H322M lung
HOP-62 NSCLC = test system: HOP-62 NSCLC
NCI-H460 lung = test system: NCI-H460 lung
HOP-92 NSCLC = test system: HOP-92 NSCLC
NCI-H522 lung = test system: NCI-H522 lung
A549/ATCC NSCLC = test system: A549/ATCC NSCLC
786-0 renal = test system: 786-0 renal
COLO 205 colon = test system: COLO 205 colon

Measured: growth

O=[N+]([O-])c1cccc(N=Cc2ccccc2)c1
inactive: NCI-H23 lung 111% | NCI-H226 lung 99.9% | NCI-H322M lung 113% | HOP-62 NSCLC 105% | NCI-H460 lung 119% | HOP-92 NSCLC 95.7% | NCI-H522 lung 88.2% | A549/ATCC NSCLC 99.8% | 786-0 renal 105% | COLO 205 colon 118%

O=C(O)c1cccc(Br)c1
inactive: NCI-H23 lung 111% and 102% | NCI-H226 lung 98.5% | NCI-H322M lung 96.4% and 95.8% | HOP-62 NSCLC 95.5% and 100% | NCI-H460 lung 115% and 105% | HOP-92 NSCLC 101% and 102% | NCI-H522 lung 103% and 85.5% | A549/ATCC NSCLC 98.8% and 87% | 786-0 renal 96.4% and 96.8% | COLO 205 colon 115%

CN(C)C(=S)N(C)C
inactive: NCI-H23 lung 99.4% | NCI-H226 lung 108% | NCI-H322M lung 140% | HOP-62 NSCLC 95.6% | NCI-H460 lung 119% | HOP-92 NSCLC 93.4% | NCI-H522 lung 83.2% | A549/ATCC NSCLC 100% | 786-0 renal 108% | COLO 205 colon 123%

C(=N\OCCc1ccccc1)/c1ccccn1
inactive: NCI-H23 lung 109% | NCI-H226 lung 121% and 108% | NCI-H322M lung 138% and 105% | HOP-62 NSCLC 127% | NCI-H460 lung 103% and 111% | HOP-92 NSCLC 103% | NCI-H522 lung 112% and 102% | A549/ATCC NSCLC 102% and 101% | 786-0 renal 96.7% and 97.1% | COLO 205 colon 135% and 115%

CC(=O)c1cc2ccccc2o1
inactive: NCI-H23 lung 97.9% | NCI-H226 lung 107% | NCI-H322M lung 110% | HOP-62 NSCLC 99.7% | NCI-H460 lung 108% | HOP-92 NSCLC 106% | NCI-H522 lung 84.1% | A549/ATCC NSCLC 104% | 786-0 renal 94.1% | COLO 205 colon 114%

OC1CCCN(Cc2ccccc2)C1 (stereo not given)
inactive: NCI-H23 lung 103% | NCI-H226 lung 106% | NCI-H322M lung 113% | HOP-62 NSCLC 107% | NCI-H460 lung 107% | HOP-92 NSCLC 106% | NCI-H522 lung 101% | A549/ATCC NSCLC 85.4% | 786-0 renal 115% | COLO 205 colon 102%

O=C(/C=C/C=C/c1ccc2c(c1)OCO2)N1CCCCC1
inactive: NCI-H23 lung 95.6% and 102% | NCI-H226 lung 104% and 95% | NCI-H322M lung 101% and 113% | HOP-62 NSCLC 100% | NCI-H460 lung 109% and 113% | HOP-92 NSCLC 97.3% and 89.6% | NCI-H522 lung 115% and 81.1% | A549/ATCC NSCLC 104% and 98.5% | 786-0 renal 103% and 57.4% | COLO 205 colon 114% and 106%

O=C1c2cccnc2-c2ncccc21
inactive: NCI-H23 lung 105% [100 µM] | NCI-H226 lung 90% [100 µM] | NCI-H322M lung 101% [100 µM] | HOP-62 NSCLC 96.9% [100 µM] | NCI-H460 lung 111% [100 µM] | HOP-92 NSCLC 96.7% [100 µM] | NCI-H522 lung 104% [100 µM] | A549/ATCC NSCLC 97.7% [100 µM] | 786-0 renal 93.1% [100 µM] | COLO 205 colon 123% [100 µM]

COc1ccc(CCn2cnn3c(=O)c4ccccc4nc3c2=O)cc1OC
inactive: NCI-H23 lung 97.6% and 114% | NCI-H226 lung 94.7% and 97% | NCI-H322M lung 103% and 110% | HOP-62 NSCLC 112% and 104% | NCI-H460 lung 105% and 118% | HOP-92 NSCLC 93.6% and 88.7% | NCI-H522 lung 112% and 97.6% | A549/ATCC NSCLC 104% and 106% | 786-0 renal 95.2% and 108% | COLO 205 colon 104% and 117%

O=C(O)C(Cc1ccc(OS(=O)(=O)Cc2ccccc2)cc1)NS(=O)(=O)Cc1ccccc1 (stereo not given)
inactive: NCI-H23 lung 105% and 112% | NCI-H226 lung 108% and 109% | NCI-H322M lung 119% and 127% | HOP-62 NSCLC 105% and 118% | NCI-H460 lung 106% and 119% | HOP-92 NSCLC 135% and 102% | NCI-H522 lung 96.6% | A549/ATCC NSCLC 101% and 105% | 786-0 renal 98.9% and 114% | COLO 205 colon 114%

CCCCCCCCCCCCCCCCC(=O)O
inactive: NCI-H23 lung 97.6% | NCI-H226 lung 101% | NCI-H322M lung 98% | HOP-62 NSCLC 104% | NCI-H460 lung 108% | HOP-92 NSCLC 110% | NCI-H522 lung 102% | A549/ATCC NSCLC 104% | 786-0 renal 97.7% | COLO 205 colon 114%

NNc1ncnc2cccc(Cl)c12
inactive: NCI-H23 lung 99.9% | NCI-H226 lung 93.1% | NCI-H322M lung 101% | HOP-62 NSCLC 95.3% | NCI-H460 lung 113% | HOP-92 NSCLC 79.7% | NCI-H522 lung 84.8% | A549/ATCC NSCLC 81.1% | 786-0 renal 105% | COLO 205 colon 104%

c1ccc2c[n+](Cc3ccc4ccccc4n3)ccc2c1
inactive: NCI-H23 lung 69.1% | NCI-H226 lung 85.8% | NCI-H322M lung 104% | HOP-62 NSCLC 80.1% | NCI-H460 lung 88.4% | HOP-92 NSCLC 56% | NCI-H522 lung 84.9% | A549/ATCC NSCLC 65.5% | 786-0 renal 95.3% | COLO 205 colon 46.5%

CC(C)(C)C1=CC(=O)C(C(C)(C)C)=CC1=O
inactive: NCI-H23 lung 84.3% and 103% | NCI-H226 lung 90.3% and 102% | NCI-H322M lung 104% and 102% | HOP-62 NSCLC 90.2% and 97.8% | NCI-H460 lung 99.7% | HOP-92 NSCLC 83.8% and 100% | NCI-H522 lung 82.5% and 88.9% | A549/ATCC NSCLC 98.5% and 91% | 786-0 renal 93.3% and 105% | COLO 205 colon 116%

COC(=O)c1nc(N)nc(C(=O)OC)c1C(=O)c1ccc(F)cc1
inactive: NCI-H23 lung 105% | NCI-H226 lung 110% | NCI-H322M lung 108% | HOP-62 NSCLC 113% | NCI-H460 lung 117% | HOP-92 NSCLC 101% | NCI-H522 lung 103% | A549/ATCC NSCLC 114% | 786-0 renal 108% | COLO 205 colon 117%

O=C(NC(=O)c1ccc(F)c(Cl)c1)NC1CC1
inactive: NCI-H23 lung 104% and 98.8% | NCI-H226 lung 99.6% and 90.7% | NCI-H322M lung 113% and 110% | HOP-62 NSCLC 107% and 101% | NCI-H460 lung 100% and 102% | HOP-92 NSCLC 99.8% | NCI-H522 lung 75.7% and 85.1% | A549/ATCC NSCLC 81.8% and 99.2% | 786-0 renal 98.7% and 94.1% | COLO 205 colon 113% and 108%

CCC(C)NC(=O)c1ccccc1C (stereo not given)
inactive: NCI-H23 lung 91.7% | NCI-H226 lung 93.6% | NCI-H322M lung 97.7% | HOP-62 NSCLC 92.1% | NCI-H460 lung 102% | HOP-92 NSCLC 84.5% | NCI-H522 lung 94.2% | A549/ATCC NSCLC 100% | 786-0 renal 95.7% | COLO 205 colon 103%

CCc1ccccc1-n1[nH]c(C)c(C=N)c1=O
inactive: NCI-H23 lung 102% | NCI-H226 lung 89% | NCI-H322M lung 106% | HOP-62 NSCLC 135% | NCI-H460 lung 109% | HOP-92 NSCLC 98.6% | NCI-H522 lung 102% | A549/ATCC NSCLC 126% | 786-0 renal 112% | COLO 205 colon 120%

CCCCCc1cc[n+](CC(=O)c2ccccc2)cc1
inactive: NCI-H23 lung 96.6% and 92.6% | NCI-H226 lung 96.8% and 89% | NCI-H322M lung 92.4% and 96% | HOP-62 NSCLC 90.5% and 108% | NCI-H460 lung 76.7% and 95.4% | HOP-92 NSCLC 67.7% | NCI-H522 lung 95% and 99.3% | A549/ATCC NSCLC 84.1% and 101% | 786-0 renal 97% and 96.3% | COLO 205 colon 87.3% and 101%

S=c1ccc2ccccc2[nH]1
inactive: NCI-H23 lung 107% and 101% | NCI-H226 lung 90.2% and 104% | NCI-H322M lung 96.8% and 96.2% | HOP-62 NSCLC 92.2% and 93.3% | NCI-H460 lung 107% | HOP-92 NSCLC 86.5% and 94.5% | NCI-H522 lung 93.3% and 89.6% | A549/ATCC NSCLC 95.7% and 94.4% | 786-0 renal 107% and 106% | COLO 205 colon 94.3% and 114%
